Source: PubChem (National Center for Advancing Translational Sciences (NCATS))
HCMV inh: qHTS Assay for inhibitors of the human cytomegalovirus (HCMV); HFF cells, HCMV-luciferase reporter, 72 h; active compounds read low; activity change, negative = inhibition, % at 57.5 µM; actives 4.5% (n = 410,000); AID 1259415, 2018; in the data active = activity change below about -60%; inconclusive = no clear call, values can overlap the other calls; inactive = above about -39%
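Two-dose cell screen: HFF monolayers treated with compounds and infected with luciferase-expressing HCMV at 1 PFU/cell, 72 h at 37C, then lysed for luciferase measurement.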
MARV entry inh: qHTS for inhibitors of binding or entry into cells for Marburg Virus | actives 1.8% (n = 300,000) | Potency, µM (series often up to 37.8 µM), without a hit: top-dose activity change, negative = inhibition, most hits filed as inhibitors | Marburg virus pseudotyped entry inhibition, cell reporter; calls by dose curve; tested in HEK293 cells; note: potency is the fitted concentration of half-maximal effect
HCV inhibitor: qHTS Assay for Inhibitors of Hepatitis C Virus (HCV). Huh7.5.1 HCVcc-Cre infection, luciferase reporter, 44 h. Potency, µM (titrated, usually from 41.8 µM), without a hit: at the highest dose activity change, negative = inhibition, usual class: inhibitors. actives 3.4% (n = 340,000). AID 651820, 2012; active = well fitted inhibition curve with a large enough effect; inconclusive = small, poorly fitted or top-dose-only effect, or another doubt; inactive = no such curve, though single readings can be large or run the other way; note: potency is the fitted concentration of half-maximal effect
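Antiviral activity was scored by luciferase reporter output from cells infected with HCVcc-Cre (~0.5 moi) in presence of compound, 44 h infection period, cells seeded 1,000/well 4 h prior.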
FMDV inh: High Throughput Screening for Foot and Mouth Disease Virus Antivirals. FMDV antiviral cell-based qHTS. AID 1159524, 2015. actives 1.2% (n = 410,000). Potency, µM (highest dose often 57.9 µM), for the others: top-dose activity change, negative = inhibition, usual class: inhibitors; calls by dose curve; tested in HEK293T cells; note: read-out not given here; potency is the fitted concentration of half-maximal effect; nearly all actives have a fitted effect of over 45% in size
LASV entry inh: qHTS for Inhibitors of binding or entry into cells for Lassa Virus; Lassa virus pseudotype entry inhibition, cell reporter; Potency, µM (series often up to 37.9 µM), without a hit: at the top dose activity change, negative = inhibition, usual class: inhibitors; actives 1.2% (n = 300,000); AID 540256, 2011; calls by dose curve; tested in HEK293 cells; note: potency is the fitted concentration of half-maximal effect; nearly all actives have a fitted effect of over 50% in size
Starred values were filed as active, the others as inactive; ? = inconclusive; · = no result given; [ ] = remark or other dose. This is a sample that favours compounds with a hit; in the whole collection about 7.9% have one here. % is set by controls: 0 for no effect and ±100 for the full control effect.

SMILES	HCMV inh	MARV entry inh	HCV inhibitor	FMDV inh	LASV entry inh
CN1CCN(c2nc(-c3ccccn3)nc3ccccc23)CC1	-16	?	-13%	-11%	-16%
Cc1nc(S(=O)(=O)N(C)c2ccccc2)c(C#N)c(C)c1Cl	-97*	?	-25%	?	?
COc1ccccc1N/C=C/c1onc(C)c1[N+](=O)[O-]	-5	·	0%	?	·
CC(=O)N1c2ccc(S(=O)(=O)N3CCC(C(=O)Nc4ccc(F)cc4)CC3)cc2CC1C (stereo not drawn)	?	-24%[46.1 µM]	11µM*	-28%	-8%[46.1 µM]
CC(C)Cn1c(N)c(C(=O)COC(=O)c2cc(C(F)(F)F)nc3ccccc23)c(=O)n(C)c1=O	-3	29%	?	28µM*	-14%
COc1cc2c(cc1OC)CN(S(=O)(=O)/C=C/c1ccccc1)CC2	-25	?	-3%	-6%	1.3µM*
O=C(CSc1ncnc2sc3c(c12)CCC3)N1CCOCC1	2	3%[46.1 µM]	?	-17%	-3%
Cc1ccc(Cc2nc3ccccc3nc2SCC(=O)NCCc2ccccc2)cc1	3	·	·	-3%	16%[46.1 µM]
CCOC(=O)C1=C(C)NC2=C(C(=O)CCC2)C1c1cn(Cc2ccc(Cl)cc2Cl)nc1-c1ccccc1 (stereo not drawn)	-90*	?	?	-1%	-12%
C=CCn1cnc2c(c1=O)c1nc3ccccc3nc1n2-c1ccc(C)cc1	-22	·	24%	·	·
CCOC(=O)c1c(C)n(-c2ccc(F)cc2)c2ccc(O)cc12	·	·	8.9µM*	?	·
COc1ccc(NC(=O)c2cc3ccccc3cc2O)cc1	48	1.1µM*	?	-1%	-38%
Cc1ccc(C(=O)CSc2nnc(-c3ccc4[nH]c(C)c(C)c4c3)o2)cc1C	-35	-30%	?	·	-14%
COc1ccc(C2CC(=O)N(Cc3cccc(C)c3)c3c2c(C)nn3-c2nc(C)cc(C)n2)c(OC)c1 (stereo not drawn)	-25	?	·	-16%	-6%[46.1 µM]
CCS(=O)(=O)c1ncc(Cl)c(C(=O)Nc2c(C(=O)Nc3cccc(C)c3)oc3ccccc23)n1	19	39%[46.1 µM]	·	-17%	?
CC1(C)Cc2ccccc2C(NNC(=O)c2cccnc2)=N1	-92*	2%	21%	-18%	4%
COc1cc(C)cc2oc(=O)c(CC(=O)N3CCN(C(=O)C4COc5ccccc5O4)CC3)c(C)c12 (stereo not drawn)	-39	·	10µM*	-20%	·
CS(=O)(=O)N(CC(=O)N1CCCC1)c1ccc(Cl)cc1Cl	-28	24%	2.8µM*	-6%	1%
O=[N+]([O-])c1c(NCCCO)cc(N2CCN(Cc3ccc4c(c3)OCO4)CC2)c2nonc12	-78*	?	?	18µM*	?
O=C(Nc1ccc2nc3n(c(=O)c2c1)CCCCC3)c1cccc(C(F)(F)F)c1	-69*	20%[46.1 µM]	·	?	?
N#C/C(=C\c1ccccc1C(F)(F)F)C(=O)Nc1ccccc1	-29	-2%	1%	22%	4%
COc1ccc(NC(=O)c2ccccc2SC)cc1OC	10	10%	-8%	30%	12%
O=C(Nc1cccc(C(F)(F)F)c1)Nc1ccc(N2CCCC2)c(S(=O)(=O)Nc2ccccc2Cl)c1	-100*	2.5µM*	2.2µM*	17%	4µM*
COC(=O)c1ccccc1NC(=O)C1CC=CCC1C(=O)O (stereo not drawn)	-60*	30%	15%	9%	2%
COc1cc(C2C(C#N)=C(N)Oc3c2ccc2ccccc32)ccc1OCC(=O)Nc1ccccc1C (stereo not drawn)	10	?	8.9µM*	-15%	-17%
SMILES	HCMV inh	MARV entry inh	HCV inhibitor	FMDV inh	LASV entry inh
Cc1ccc(NC(=O)c2ccc3c(c2)N(CC(=O)N2CCCCC2)C(=O)C(C)(C)O3)cc1	-20	0%	5.6µM*	-24%	5%
O=C1N(Cc2cccnc2)C[C@@H]2C[C@@H](c3cccc(OCc4ccccc4)c3)N3CCC[C@@]123	?	?	?	?	-22%
COC(=O)c1nnn(-c2cccc(C)c2)c1N	2	-15%[46.1 µM]	·	-7%	4%[46.1 µM]
CC(Sc1nnc(-c2cccnc2)n1N)C(=O)N1CCOCC1 (stereo not drawn)	26	?	10%	-18%	-1%[46.1 µM]
Nc1c(C(=O)Nc2ccc(S(=O)(=O)N3CCCC3)cc2)sc2nc3ccc(OC(F)(F)F)cc3cc12	-96*	6.3µM*	?	-1%	?
CCc1cccc(C)c1NC(=O)CSc1nnc(CC)n2c1cc1occc12	-69*	·	·	22µM*	-1%[46.1 µM]
COc1ccc(C(=O)NCCS(=O)(=O)N2CCN(C(=O)c3ccco3)CC2)cc1	5	-1%[46.1 µM]	-2%	-15%	7%
Cc1cc(C(=O)N2CCCC(CCC(=O)N3CCN(c4ccccn4)CC3)C2)c(C)o1 (stereo not drawn)	-27	-13%[46.1 µM]	-18%	-26%	-13%[46.1 µM]
Cc1ccc(NNC(=O)c2ccno2)c(C)c1	-15	8.9µM*	?	-10%	?
Cc1ccccc1-n1ccnc1SCC(=O)Nc1cccc(S(=O)(=O)NC2=NCCC2)c1	-61*	2%	-1%	19%	?
Cc1ccc(S(=O)(=O)Nc2ccc(N(C)C)cc2)cc1	-24	1%[46.1 µM]	-4%	7%	-26%
Cc1cccc(OCc2ccc(-c3nc(C#N)c(NCc4cccnc4)o3)o2)c1	-27	?	·	-10%	4%[46.1 µM]
CCN(CC)CCNC(=O)c1ccc(-c2nc(CS(=O)(=O)c3ccc(C)cc3)c(C)o2)cc1	-27	·	·	-11%	4%[46.1 µM]
CC1=C(C(=O)Nc2ccccc2C)C(c2sccc2C)n2ncnc2N1 (stereo not drawn)	-11	·	·	5%	-3%[46.1 µM]
COc1ccc(NC(=O)CCS(=O)(=O)c2ccccc2Cl)cc1S(=O)(=O)Nc1ccc(Cl)cc1	-21	·	13µM*	28%	·
COc1ccc(NC(=O)c2cccc(N3C(=O)C4C5C=CC(C6CC56)C4C3=O)c2)cc1 (stereo not drawn)	-8	?	·	40µM*	-19%
Cc1ccc2c(c1)-c1onc(C(=O)N3CCN(c4cc(Cl)ccc4C)CC3)c1CO2	-6	·	·	-21%	28%[46.1 µM]
Cc1ccc(CNC(=O)C(CC(C)C)N2Cc3ccccc3C2=O)cc1 (stereo not drawn)	-7	·	·	-3%	12%[46.1 µM]
COc1ccc(C(=O)/C=C2\C(=O)Nc3ccc(Br)cc32)cc1	18	?	-42%	-25%	-7%
Cn1c(NC(=O)c2ccccc2C(F)(F)F)cc(=O)n(C)c1=O	-66*	·	10%	-18%	·
FC(F)(F)c1cnc(N/N=C/c2ccncc2)c(Cl)c1	-3	10%[46.1 µM]	15%	19%	17%[46.1 µM]
COc1ccc(NC(=O)CC2C(=O)N(c3ccccc3)C(=O)N2CCc2cccs2)cc1 (stereo not drawn)	-26	-9%	13%	13%	?
COc1ccc(C(=O)N(c2ccc(OC)cc2)S(=O)(=O)c2ccc3c(c2)n(C)c(=O)n3C)cc1	-9	?	·	4%	?
CCS(=O)(=O)c1ccccc1C(=O)N(Cc1cccnc1)c1nc2cc(C)c(C)cc2s1	88	·	·	21%	-28%[46.1 µM]
Cc1ccc(CNC(=O)CCn2cnc3ccccc3c2=O)cc1	14	·	·	-24%	-28%[46.1 µM]
